# Bioassay records from PubChem BioAssay.
# KB-3-1 tox: KB-3-1 parental cell cytotoxicity. Potency, µM (highest dose often 46.1 µM), usual class: cytotoxic. AID 1347075. 400,000 tested, 1.4% active. KB-3-1 viability, CellTiter-Glo ATP luminescence, 72 h; further: on the % scale 0 is the no-effect control and ±100 the full control effect; nearly all actives have a fitted effect of over 60% in size
#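 Luminescent ATP read-out (CellTiter-Glo) measures survival of drug-naive KB-3-1 cells after 72 h compound exposure at 37 °C. Titration series was screened from lowest to highest concentration, with DMSO vehicle plates as background controls.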
# ATXN viability: viability counter-screen for ATXN expression inhibitors; S2 cells (HEK-293 line with an ATXN2-luciferase reporter) viability, CellTiter-Fluor protease fluorescence, 24 h; Potency, µM (titrated, usually from 56.7 µM), usual class: cytotoxic; 400,000 tested, 0.49% active; AID 651635; further: nearly all actives have a fitted effect of over 40% in size
# HT1080 IDH1KD tx: kills HT-1080 cells with IDH1 knockdown | HT-1080 IDH1 knockdown viability, ATP luminescence, 48 h | Potency, µM (doses to about 46.1 µM), inactives show at the top dose activity, negative = toxicity, most hits filed as cytotoxic | 360,000 tested, 2% active;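 further: 0% = DMSO wells and -100% = cell-free medium wells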
#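 After a 2 h attachment period, IDH1KD HT-1080 cells took pin-transferred compound for 48 h at 37 °C; ATP-based luminescence after 10 min room-temperature reagent incubation reported viability.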
# KB-V1 MDR tox: KB-V1 MDR subline cytotoxicity | Potency, µM (doses to about 46.1 µM), most hits filed as cytotoxic | KB-V1 MDR cells viability, CellTiter-Glo, 72 h | 400,000 tested, 3.4% active | AID 1347076; further: on the % scale 0 is the no-effect control and ±100 the full control effect; nearly all actives have a fitted effect of over 60% in size
#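 qHTS viability screen in drug-selected KB-V1 MDR cells: 72 h compound treatment at 37 degrees C, ATP luminescence end point.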
# ATXN2 expr inh: reduces ATXN2 reporter expression in HEK-293 cells | HEK-293 ATXN2-luciferase reporter, luminescence, 24 h | Potency, µM (top dose mostly 57 µM), inactives show at the top dose activity change, negative = inhibition, actives largely listed as inhibitors | 360,000 tested, 0.72% active; further: on the % scale 0 is the no-effect control and ±100 the full control effect; nearly all actives have a fitted effect of over 55% in size
#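 qHTS (up to 57 uM final) was run with 24 h compound exposure of reporter cells at 37 °C. Each well was multiplexed: SteadyGlo luminescence measured ATXN2-luciferase expression after a fluorogenic Gly-Phe-AFC viability readout (25 uM final).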
# HT1080-NT tox: kills 2HG-producing HT-1080-NT fibrosarcoma cells; HT-1080-NT fibrosarcoma viability, CellTiter-Glo ATP luminescence, 48 h; Potency, µM (highest dose often 46.1 µM), for the others: at the highest dose activity, negative = less viability, hits mostly cytotoxic; 360,000 tested, 1.6% active;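 further: NT is the 2HG producing partner of a matched IDH1 knockdown line; 0% = DMSO-treated cells and -100% = media-only wells without cells; nearly all actives have a fitted effect of over 55% in size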
#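 Viability by CellTiter-Glo luminescence after 48 h compound exposure at 37C of HT-1080-NT cells (750/well, RPMI, 5% FBS). % activity scaled between DMSO wells and medium-only wells, then curve-fitted and categorized by curve class.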
# Active calls of the source: *; i = inactive; ? = inconclusive; nt = no result shown; ! = not confirmed by another sample. Most compounds without a hit are left out; they make up all but 6.2% or so of the library. The call rests on the fitted dose curve; in most records, active means well fitted curve in the direction sought with a large enough effect; inconclusive means small, poorly fitted or top-dose-only effect, or another doubt; inactive means no such curve, though single readings can be large; an effect the other way counts as inactive or inconclusive. Potency means the concentration at half of the fitted maximal effect.
SMILES,KB-3-1 tox,ATXN viability,HT1080 IDH1KD tx,KB-V1 MDR tox,ATXN2 expr inh,HT1080-NT tox
O=C(c1ccc([N+](=O)[O-])cc1)N1CCc2ccccc2C1,i,i,14%,i,14%,?
CC1=C(C(=O)Nc2ccc(F)cc2)C(c2ccc(N(C)C)cc2)NC(=O)N1 (centres undefined),i,i,nt,i,7%,nt
COc1ccc(CC(N)c2csc(NC(=O)c3ccccc3OC)n2)cc1 (centres undefined),i,?,-29%,i,22µM*,?
Cc1ccccc1C(=O)NCC(=O)N1CCN(C/C=C/c2ccccc2)CC1,i,i,-1%,i,-28%,6%
COc1cccc2nc3c(C(=O)NCCN(C)C)cccc3cc12,?,?,9.2µM*,9.2µM*,?,?
CN(Cc1ccc(OC(F)F)cc1)C(=O)c1cccc(S(=O)(=O)N2CCN(c3ccccc3)CC2)c1,7.3µM*,?,-19%,i,-31%,-6%
CN(C)CCCN(C(=O)c1ccc(S(=O)(=O)N2CCc3ccccc3C2)cc1)c1nc2c(F)cc(F)cc2s1,i,i,-8%,i,-11%,-23%
COc1ccccc1C1=NC(c2ccc(F)cc2)N=C1C (centres undefined),18µM*,i,-12%,?,2%,-9%
CC(=O)OCC(=O)Nc1ccc([N+](=O)[O-])cc1Cl,i,i,2%,?,0%,7%
Cc1ccc(CNC(=O)c2nn(C)c3c2CSc2ccc(C)cc2-3)cc1,i,i,nt,i,-17%,nt
COc1cc2c(cc1OC)CN(S(=O)(=O)c1ccc3c(c1)OCCO3)CC2,?,i,-5%,5.2µM*,1%,0%
CCN(CC)CCN(C(=O)/C=C/c1cccs1)c1nc2ccc(F)cc2s1,i,i,-10%,i,nt,-21%
Oc1cccc(/C=N/NC(=S)NCCN2CCOCC2)c1O,?,i,-4%,i,nt,2%
CCOC(=O)C1=C(C)NC(C)=C(C(=O)OCC)C1c1cc2ccc(C)cc2[nH]c1=O,6.5µM*,i,8.2µM*,i,-5%,18µM*
O=C(c1cccnc1)N1CCN(S(=O)(=O)c2ccc3ccccc3c2)CC1,16µM*,i,0%,18µM*,-1%,-1%
CCOC(=O)c1noc2nc(C)n(CC(=O)Nc3cccc(OC)c3)c(=O)c12,i,i,nt,?,0%,nt
CCOc1ccc(-c2nn(CC(=O)NC3CCCC3)c3c2cnc2ccc(C)cc23)cc1,i,i,nt,i,0%,nt
COc1ccc(C(NC(=O)c2cc(OC)ccc2OC)c2ccccc2)cc1 (centres undefined),?,i,?,8.2µM*,-13%,?
O=C(C1CC(c2ccc(F)cc2)=NO1)N1CCCc2ccccc21 (centres undefined),i,?,-11%,i,-11%,0%
CCCn1cnnc1CNC(=O)[C@H]1O[C@@H](n2ccc(=O)[nH]c2=O)[C@H](O)[C@@H]1O,i,i,1%,18µM*,-15%,-3%
CCc1ccc2[nH]c(=O)c(CN(Cc3ccco3)C(=S)NCC3CCCO3)cc2c1 (centres undefined),i,i,-9%,i,-25%,-10%
O=C(COCc1nc2ccccc2c(=O)[nH]1)NCC1CCCCC1,i,i,-30%,i,11%,-5%
CC(C)(C)c1cccc(S(=O)(=O)N2CCN(c3nc(-c4cccs4)nc4ccccc34)CC2)c1,nt,nt,4%,nt,nt,17%
O=C(CN1CCOCC1)N/N=C/c1c(O)ccc2ccccc12,?,?,?,i,11µM*,?
Cc1c(/C=N/NC(N)=O)c2ccccn2c1C(=O)c1ccc(F)cc1,i,i,-28%,18µM*,-5%,-15%
SMILES,KB-3-1 tox,ATXN viability,HT1080 IDH1KD tx,KB-V1 MDR tox,ATXN2 expr inh,HT1080-NT tox
CC(C)[C@H](O)C(=O)N[C@@H](C)C(=O)N[C@@H]1C(=O)N(C)CCc2ccccc21,nt,nt,nt,nt,23%,nt
CCCn1c(SCC(=O)c2cc(C)n(-c3ccc4c(c3)OCO4)c2C)n[nH]c1=O,12µM*,i,-19%,2.9µM*,7%,-11%
CCN(CC)c1ccc(/C=C2/SC(=O)N(C(C)C)C2=O)o1,?,?,?,i,-19%,13µM*
Cc1ccc(P(=O)(O)c2ccc(C)cc2)cc1,i,i,-3%,i,4%,-6%
COC(=O)c1ccc(OCC(O)Cn2nnc3ccccc32)cc1 (centres undefined),i,i,-3%,23µM*,41%,-3%
C#CCSc1nc(Cc2ccc(Cl)cc2)nc2ccccc12,i,i,-2%,16µM*,3%,7%
FC(F)(F)c1cc(-c2ccco2)nc(-n2cnc3ccccc32)n1,i,i,10%,i,?,6%
COc1cccc(-c2ccnc(-n3ncc(C(=O)NCC(C)(C)CN(C)C)c3C)n2)c1,nt,i,nt,nt,nt,nt
Cc1ccc(C(=O)N/N=C/c2ccc([N+](=O)[O-])s2)cc1,i,i,?,?,2.2µM*,?
Cc1ccc(C(=O)c2oc3ccccc3c2NC(=O)COc2ccc(C(C)(C)C)cc2)cc1,i,i,nt,i,4%,nt
CC(C)(C)c1ccc(-c2nc(C#N)c(NCc3cccnc3)o2)cc1,i,i,?,21µM*,32%,?
Cc1nn(-c2ccccc2)c(Cl)c1C(=O)NCc1cccs1,i,i,27%,15µM*,7%,14%
CCOC(=O)N1CCN(C(=O)CN(c2cccc(C)c2)S(=O)(=O)c2ccc(C)cc2)CC1,i,i,-2%,?,-6%,8%
Cc1ccc(S(=O)(=O)CCSc2nc(C)cc(C(F)(F)F)c2C#N)cc1,18µM*,i,?,13µM*,-19%,?
CCC(=O)NC(Cc1ccccc1)c1ccc2c(c1)OCCCO2 (centres undefined),i,i,30%,13µM*,28%,11%
O=C1CCC(CCC(=O)N2CCCC(C(=O)c3ccc4c5c(cccc35)CC4)C2)=NN1 (centres undefined),i,i,-8%,i,-25%,-5%
CCn1cnc2scc(-c3ccccc3)c2c1=O,i,i,-12%,i,0%,-6%
CN1CCN(c2nn3c(=O)c4ccccc4nc3s2)CC1,i,nt,nt,i,nt,nt
